Among the data in PubChem BioAssay (NCI) are growth values, retold here.

Common to all, as to assay: NCI-60 one-dose screen, 48 h (100 = growth as untreated, 0 = no growth, -100 = all killed)
Holding throughout (details): 10 µM unless noted

Assay [1] relates to SR leukemia.
The test system of assay [2] is RPMI-8226 leukemia.
The test system of assay [3] is OVCAR-8 ovarian.
Assay [4] deals with OVCAR-5 ovarian.
Assay [5] deals with OVCAR-4 ovarian.
The test system of assay [6] is SK-OV-3 ovarian.
Assay [7] has as its system IGROV1 ovarian.
In assay [8] the test system is OVCAR-3 ovarian.
Assay [9] deals with HS 578T breast.
The test system of assay [10] is NCI/ADR-RES ovarian.
Assay [11] deals with T-47D breast.
Assay [12] deals with BT-549 breast.
The subject of assay [13] is MDA-MB-435 melanoma.
In assay [14] the test system is SW-620 colon.
Assay [15] relates to MCF7 breast.
For assay [16], the system named is HCT-116 colon.
Assay [17] has as its system HCC-2998 colon.
The subject of assay [18] is KM12 colon.
In assay [19] the test system is MDA-MB-468 breast.

The panel holds about 83,000 compounds, 20% with a hit somewhere; the sample as a whole holds those more often.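 Single-concentration screen, 48 h exposure, 96-well plates. Endpoint: percent growth. Below 10 = active.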 Values without a mark were called inactive. Active and inactive are the calls of the source.

With `O=C(O)Cn1c(O)c(/C=C2/C=c3cc4c(cc3=NC2=O)OCCO4)sc1=S`, the growth was 89.2% in assay [1]; 98.2% in assay [2]; 110% in assay [3]; 112% in assay [4]; 109% in [5]; 129% in assay [6]. For the same molecule, the growth is 114% in [7]; 110% in assay [8]; 107% in [9]; 103% in assay [10]; 104% in assay [11]; 104% in [12]. In addition, the growth in assay [13] was 102%; in [14], 113%; in assay [15], 86.3%; in assay [16], 103%; in assay [17], 109%; in assay [18], 104%. Besides, the growth in assay [19] was 111%.

Turning to `Cn1cc(-c2nnc(N)nc2-c2c[nH]c3ccccc23)c2cccnc21`, the growth in assay [1] was 25.2%; in [2], 43.5%; in [3] it was 49.7%; in assay [4], 77.8%; in [5], 76.8%; in assay [6], 64.6%. Moreover, the growth in assay [7] was 39.5%; in assay [8] it was 25.9%; in [9], 41.4%; in assay [10] it was 76.3%; in [11], 44.6%; in assay [12], 34.7%. Besides, the growth in [13] is -28.9% (active); in assay [14], 16.5%; in [15] it was 22.5%; in [16] it was 18.2%; in [17], 81%; in assay [18], 17.2%. In assay [19], the growth was 33.4%.

As to `C#CCOc1ccc(/C=N/Nc2nc(-c3cc4cc(Br)ccc4oc3=O)cs2)cc1OC`, the growth in [1] is 80.2%; in [2], 68.2%; in assay [3] it was 65.7%; in assay [4], 73.9%; in [5], 47.8%; in assay [6], 25.7%. In addition, the growth in assay [7] was 83.1%; in assay [8], 87.3%; in assay [9] it was 86.8%; in [10], 63.8%; in assay [11], 51.1%; in [12], 48.5%. Besides, the growth in assay [13] was 78.7%; in assay [14], 77.6%; in assay [15], 41.9%; in [16], 71.5%; in [17], 39.6%; in assay [18] it was 51.1%. Besides, the growth in assay [19] was 26.8%.

Take `COc1cc(C2CC(c3cc(OC)c(OC)c(OC)c3)=NN2C(C)=O)ccc1OCc1ccc(F)cc1` (configuration not stated): the growth was 39.7% in assay [1]; 36.6% in assay [2]; 61.9% in assay [3]; 57.8% in assay [4]; 42.1% in assay [5]; 80.1% in assay [6]. Besides, the growth in [7] was 45.8%; in assay [8] it was 70.3%; in assay [9], 58.8%; in [10], 60.6%; in assay [11], 24.8%; in [12], 44.9%. In addition, the growth in assay [13] is 62.5%; in assay [14] it was 58.5%; in [15], 34.7%; in [16], 31.5%; in [17], 86%; in assay [18], 57.1%. In addition, the growth in assay [19] is 47.1%.

For the molecule `Cn1cc(-c2cc(N)n3nc(-c4cn(C)c5ccc(Cl)cc45)cc3n2)c2ccccc21`, the growth in assay [1] was 99.7%; in [2], 109%; in [3], 104%; in assay [4] it was 108%; in [5], 111%; in assay [6] it was 105%. Further, the growth is 111% in [7]; 122% in assay [8]; 113% in assay [9]; 105% in assay [10]; 101% in [11]; 118% in assay [12]. In addition, the growth in [13] was 101%; in assay [14], 114%; in [15], 98.8%; in [16], 104%; in assay [17], 105%; in [18], 109%. In addition, the growth in assay [19] is 96.4%.

In the case of `CC(=O)OC[C@@]1(C)C2CC[C@]3(C)C(CC=C4C5CC(C)(C)CC[C@]5(C(=O)Nc5ccc(C)cc5)CC[C@]43C)[C@@]2(C)C[C@@H](OC(C)=O)[C@@H]1OC(C)=O` (some centres not stated), the growth is 30.9% in [1]; 13.8% in assay [2]; 40.3% in [3]; 95.2% in assay [4]; 40.2% in assay [5]; 54.3% in assay [6]. Moreover, the growth in assay [7] was 60.9%; in assay [8], 48.9%; in assay [9] it was 86%; in assay [10], 40.4%; in assay [11] it was 17.5%; in [12] it was 51.3%. Further, the growth is 48.8% in assay [13]; 40.5% in assay [14]; 25.6% in assay [15]; 24.7% in assay [16]; 44.8% in [17]; 51.9% in [18]. Also, the growth in [19] was 8.22% (active).

As to `O=C1CCCc2cc(OCC(=O)N3CCCCC3)ccc2N1`, the growth is 104% in [1]; 101% in [2]; 104% in assay [3]; 123% in assay [4]; 103% in assay [5]; 111% in [6]. The growth in assay [7] is 121%; in assay [8] it was 110%; in [9], 105%; in [10] it was 109%; in [11], 108%; in assay [12], 126%. In addition, the growth in assay [13] was 108%; in assay [14], 106%; in assay [15] it was 94%; in [16], 114%; in [17] it was 122%; in [18] it was 108%. The growth in assay [19] was 107%.

As for `OCNc1ccc(-n2cnc3cc(-c4ccc(O)cc4)ccc32)cc1C(F)(F)F`, the growth in assay [1] was 25.3%; in [2], 24.1%; in assay [3] it was 16%; in assay [4], 34.4%; in assay [5] it was 55%; in assay [6], 54.7%. Moreover, the growth is 44% in [7]; 15.9% in [8]; 11.2% in assay [9]; 17.2% in [10]; 23.8% in [11]; 24% in [12]. The growth in assay [13] is 7.66% (active); in assay [14] it was 27.1%; in assay [15], 10.1%; in assay [16] it was 22.6%; in assay [17], 43.4%; in [18], 4.46% (active). In assay [19], the growth is 27.7%.
